According to PubChem BioAssay AID909 (National Center for Advancing Translational Sciences (NCATS), 2007):
The list shows a part of the results. A call without a number means that no potency is given here. Inconclusive results are not listed. Active and inactive are the calls of the source. The call rests on the fitted dose curve; in most records, active means well fitted inhibition curve with a large enough effect in the main read-out, with a control signal flat; inconclusive means small, poorly fitted or top-dose-only effect, or a change in a side signal; inactive means no such curve, though single readings can be large or run the other way.

What follows are molecules tested against Caspase-7 (Homo sapiens) (UniProt P55210) (assay: Concentration-Response Counterscreen for Redox Active Inhibitors of Caspase-7: Catalase). Conditions: Caspase-7 Ac-DEVD-AFC fluorescence rate, catalase buffer; series mostly up to 57.5 µM.
Caspase-7 (Homo sapiens), sequence (P55210 24-198 limits assumed): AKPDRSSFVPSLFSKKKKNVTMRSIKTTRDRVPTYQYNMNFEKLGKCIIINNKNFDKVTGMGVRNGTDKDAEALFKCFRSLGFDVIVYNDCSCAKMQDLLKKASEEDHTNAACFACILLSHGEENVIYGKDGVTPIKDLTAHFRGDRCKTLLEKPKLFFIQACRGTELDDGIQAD
Caspase-7 (Homo sapiens), sequence (P55210 207-303 limits assumed): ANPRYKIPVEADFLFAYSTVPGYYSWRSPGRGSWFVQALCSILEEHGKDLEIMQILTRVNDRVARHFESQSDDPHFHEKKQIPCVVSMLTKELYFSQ
From the text: NIH Molecular Libraries Screening Centers Network [MLSCN] NIH Chemical Genomics Center [NCGC] MLSCN Grant: 1 X01 MH078950-01 PI Name: Dr. James Wells, Dr. Enrique Perez-Paya, Dr.Janice Williams, Dr. Dennis Wolan, a person NCGC Assay Overview: The caspases (Cysteine Aspartyl Protease) comprise a related family of 14 dimeric proteases that are critical mediators of apoptosis (programmed cell death) and inflammation. The caspases represent an important class of drug targets for stroke, ischemia, cancer and inflammatory diseases. […] One goal of this project was to identify compounds that act as allosteric inhibitors via stabilizing the procaspase form of the enzyme. […] After initiation of the assay with substrate the plates were rapidly read using an automated robotic system (Kalypsys, Inc.) to maintain consistent timing. […]
NCGC Assay Protocol Summary: Caspase 7 was prepared in buffer (50 mM HEPES pH 7.5, 50 mM KCl, 200 mM NaCl, 50 units/well catalase (from bovine liver, Sigma cat#100), 0.1% CHAPS) at a concentration of 66.6 nM and 3 uL was dispensed to all wells using black solid Kalypsys 1536-well plates. […] The plates were then exposed using 405 nm excitation/520 nm emission filters for 4 sec and read at 20 sec intervals for 3 min. […]
`CCN1C(=O)/C(=C2/Sc3ccccc3N2CCCS(=O)(=O)O)SC1=S` was tested, and the Potency was “inactive”.
`N#CC1=C(N)Oc2cc(O)ccc2C1C1CCCCC1` (configuration not stated) was tested, and the Potency was 31.6 µM (active).
